# Data published in PubChem BioAssay AID540360 (National Center for Advancing Translational Sciences (NCATS), 2011).
# Inconclusive results are not listed. Calls of active or inactive are those of the source. The call rests on the fitted dose curve; in most records, active means well fitted inhibition curve with a large enough effect; inconclusive means small, poorly fitted or top-dose-only effect; inactive means no such curve, though single readings can be large or run the other way.
# System: 6-phosphofructokinase (Trypanosoma brucei)
# Experiment: Confirmatory Assay to Find Inhibitors of T. brucei phosphofructokinase: probe SAR
# Details: recombinant T. brucei PFK, ADP-Glo luminescence; series mostly up to 57.5 µM
# Excerpt: NIH Molecular Libraries Probe Production Network [MLPCN] NIH Chemical Genomics Center [NCGC] Grant: 1 R03 MH092153-01 PI Name: Malcolm Walkinshaw, University of Edinburgh NCGC Assay Overview: Various species of the protozoan family Trypanosomatidae are responsible for a range of serious human diseases in tropical and subtropical areas of the world. […] Many of the disorders caused by trypanosomatids are fatal if left untreated, but most currently used drugs are inefficient and toxic. […] Oxidative metabolism involving the mitochondrial tricarboxylic acid cycle and oxidative phosphorylation are repressed in these parasites, and recent RNA interference (RNAi) experiments have shown that even partial depletion of certain individual glycolytic enzymes can lead to the death of cultured parasites. One such glycolytic enzyme, phosphofructokinase (PFK), catalyzes the formation of fructose-1,6-bisphosphate (F1,6BP) and ADP from fructose-6-phosphate (F6P) and ATP, and in many metabolic circumstances makes an important contribution to the control of flux through the glycolytic pathway. As a specific glycolytic target, PFK is particularly attractive as it catalyzes the first irreversible step in glycolysis, and structural and kinetic studies have shown very substantial and essential differences from corresponding host enzymes, allowing for the discovery of parasite-selective inhibitors. The goal of this screen is to find small-molecule inhibitors of T. brucei PFK using a biochemical assay that measures PFK activity as a function of ADP production. A luminescence-based assay for T. brucei PFK activity has been developed which uses luciferase to detect production of ADP. Traditional luciferase-based nucleotide detection reagents rely on ATP production as a direct substrate for the luciferase reaction; however, PFK catalyzes the transfer of a phosphate from ATP to F6P, resulting in the net depletion of ATP. To directly measure the ADP product of the PFK reaction, we used the ADP-Glo detection kit (Promega), which utilizes two separate reactions to 1) deplete all remaining uncatalyzed ATP and 2) convert all remaining ADP to ATP, which is then detected through a traditional luciferase-coupled reaction. Compounds were screened as a concentration-titration series that ranged from 57 uM to 0.3 nM.
# NCGC Assay Protocol Summary: NCGC Assay Protocol Summary: Substrate buffer was dispensed into white, solid 1536-well plates at 3uL/well in 0.1M triethanolamine (TEA) buffer, pH 8.0, containing final concentrations of 5 mM MgCl2, 0.01% Tween20, 0.5 mM fructose-6-phosphate (F6P) and 0.1mM ATP. Then, 23 nL of compounds or DMSO were delivered to each well using a pin tool. One uL T. brucei PFK (0.1M TEA, 0.01% Tween20, 0.1% bovine serum albumin (BSA) and 1.25nM PFK, final concentrations) was then dispensed, and plates were incubated at room temperature for 45 min. The luminescent detection reagent, ADP-Glo (Promega), was then added in two steps: the first reagent, ADP-Glo (which converts remaining uncatalyzed ATP), was added at 2.5uL/well and incubated for ten minutes at room temperature, and the second component, Kinase Detection reagent (which converts ADP to ATP as a substrate for luciferase-based luminescence), was added immediately after at 5uL/well, followed by one final ten minute room temperature incubation. The plates were measured on a ViewLux plate reader for luminescent signal using a clear filter with a one second exposure. The %Activity was determined from the corrected luminescence values. As no specific T. brucei PFK inhibitors have been identified in the literature, 1x (1.25nM) and 0x PFK enzyme controls (untreated) were included to normalize %Activity of identified inhibitors; 0x enzyme values corresponded to 100%Activity (full inhibition), while 1x PFK enzyme values were used to normalize 0%Activity (no inhibition). Concentration-response curves were fitted to the signals arising from the resulting luminescence. […]
row,SMILES,Potency
1,Cc1cc(NS(=O)(=O)c2ccc(NC(=O)Cc3ccc(Cl)c(C(F)(F)F)c3)cc2)no1,461 nM (active)
2,Cc1cc(NC(=O)c2csc(NC(=O)Cc3ccc(Cl)c(Cl)c3)n2)no1,inactive
3,O=C(Cc1ccc(Cl)c(Cl)c1)Nc1ccc(S(=O)(=O)Nc2ccc(C(=O)O)cc2)cc1,163 nM (active)
4,COc1ccc(CC(=O)Nc2ccc(S(=O)(=O)Nc3cc(C)on3)cc2)cc1C,inactive
5,CCOC(=O)c1cccc(NS(=O)(=O)c2ccc(NC(=O)Cc3ccc(Cl)c(Cl)c3)cc2)c1,inactive
6,Cc1cc(NS(=O)(=O)c2ccc(NC(=O)Cc3ccc(Cl)c(F)c3)cc2)no1,580 nM (active)
7,COc1ccc(CC(=O)Nc2ccc(S(=O)(=O)Nc3cc(C)on3)cc2)cc1OC,inactive
8,O=C(Cc1ccc(Cl)c(Cl)c1)Nc1ccc(S(=O)(=O)Nc2ccon2)cc1,366 nM (active)
9,Cc1cc(N(C)S(=O)(=O)c2ccc(NC(=O)Cc3ccc(Cl)c(Cl)c3)cc2)no1,2910 nM (active)
10,O=C(Cc1ccc(Cl)c(Cl)c1)Nc1ccc(S(=O)(=O)Nc2cncnc2)cc1,819 nM (active)
11,Cc1cc(NS(=O)(=O)c2ccc(NC(=O)Cc3ccc4ccccc4c3)cc2)no1,6510 nM (active)
12,Cc1cc(NS(=O)(=O)c2ccc(NC(=O)Cc3cccc(Cl)c3)cc2)no1,7300 nM (active)
13,Cc1cc(NC(=O)c2ccc(NC(=O)Cc3ccc(Cl)c(Cl)c3)cc2)no1,inactive
14,O=C(Cc1ccc(Cl)c(Cl)c1)Nc1ccc(S(=O)(=O)Nc2ccccc2)cc1,16300 nM (active)
15,Cc1cc(NS(=O)(=O)c2ccc(NC(=O)Cc3ccc(C)c(C)c3)cc2)no1,18300 nM (active)
16,Cc1cc(NS(=O)(=O)c2cccc(NC(=O)Cc3ccc(Cl)c(Cl)c3)c2)no1,16300 nM (active)
17,CN(C)c1cccc(NS(=O)(=O)c2ccc(NC(=O)Cc3ccc(Cl)c(Cl)c3)cc2)c1,5800 nM (active)

row,SMILES,Potency
1,O=C(Cc1ccc(Cl)c(Cl)c1)Nc1ccc(S(=O)(=O)O)cc1,651 nM (active)
2,Cc1cc(NS(=O)(=O)c2ccc(NC(=O)CCc3ccc(Cl)c(Cl)c3)cc2)no1,5170 nM (active)
3,Cc1cc(NS(=O)(=O)c2ccc(NC(=O)Cc3ccc(C)c(F)c3)cc2)no1,5800 nM (active)
4,O=C(Cc1ccc(Cl)c(Cl)c1)Nc1ccc(S(=O)(=O)Nc2cccc(C(=O)O)c2)cc1,259 nM (active)
5,O=C(Cc1ccc(Cl)c(Cl)c1)Nc1ccc(S(=O)(=O)Nc2cccc(O)c2)cc1,1460 nM (active)
6,O=C(Cc1ccc(Cl)c(Cl)c1)Nc1ccc(S(=O)(=O)Nc2ccn[nH]2)cc1,517 nM (active)
7,Cc1cc(N[S+](=O)([O-])c2ccc3cc(NC(=O)Cc4ccc(Cl)c(Cl)c4)ccc3c2)no1,5800 nM (active)
8,Cc1cc(NS(=O)(=O)c2ccc(NC(=O)Cc3ccc(Cl)c(Cl)c3)cc2)no1,410 nM (active)
9,Cc1cc(NS(=O)(=O)c2ccc(NC(=O)Cc3ccc(Cl)c(Cl)c3)cc2)n(C)n1,1460 nM (active)
10,Cc1cc(NS(=O)(=O)c2ccc(NC(=O)Cc3ccc(Cl)cc3Cl)cc2)no1,4610 nM (active)
11,Cc1cc(NS(=O)(=O)c2ccc(N(C)C(=O)Cc3ccc(Cl)c(Cl)c3)cc2)no1,1630 nM (active)
12,Cc1cc(NS(=O)(=O)c2ccc(NCCc3ccc(Cl)c(Cl)c3)cc2)no1,4610 nM (active)
13,Cc1cc(N[S+](=O)([O-])c2ccc(NC(=O)Cc3ccc(Cl)nc3)cc2)no1,20600 nM (active)
14,Cc1cc(NS(=O)(=O)c2ccc(NC(=O)Cc3ccc(Cl)cc3)cc2)no1,1830 nM (active)
15,Cc1cc(NS(=O)(=O)Cc2ccc(NC(=O)Cc3ccc(Cl)c(Cl)c3)cc2)no1,2590 nM (active)
16,Cc1cc(NS(=O)(=O)c2ccc(C(=O)NCc3ccc(Cl)c(Cl)c3)cc2)no1,2910 nM (active)
17,Cc1cc(NS(=O)(=O)c2ccc(NC(=O)Cc3ccc(Cl)c(Cl)c3)cc2)on1,206 nM (active)
